An excerpt weighted towards active compounds, which were near 17% of everything screened.
HT1080 IDH1KD tx: toxicity to HT-1080 IDH1 knockdown cells (counter line) | 360,000 compounds, 2% hits | Potency, µM (highest dose often 46.1 µM), inactives show top-dose activity, negative = toxicity, most hits filed as cytotoxic | HT-1080 IDH1 knockdown viability, ATP luminescence, 48 h;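 note: 0% = DMSO wells and -100% = cell-free medium wells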
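Cytotoxicity counter-line: IDH1KD HT-1080, 48 h, CellTiter-Glo. Curves classed by r2, magnitude and activity.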
HT1080NT lethal: kills 2HG-producing HT-1080-NT fibrosarcoma cells; HT-1080-NT fibrosarcoma viability, CellTiter-Glo ATP luminescence, 48 h; Potency, µM (top dose mostly 46.1 µM), for inactives: top-dose activity, negative = less viability, usual class: cytotoxic; 360,000 compounds, 1.6% hits; AID 686970;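 note: NT is the 2HG producing partner of a matched IDH1 knockdown line; 0% = DMSO-treated cells and -100% = media-only wells without cells; nearly all actives have a fitted effect of over 55% in size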
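Luminescent CellTiter-Glo readout after 48 hours of compound exposure at 37 degrees C defined viability of HT-1080-NT cells. Activity was normalized to DMSO wells and cell-free media wells; concentration-response curves were fitted and assigned curve classes.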
HepG2 tox: HepG2 cytotoxicity, counter-screen for TGF-b inhibitors. Potency, µM (doses to about 46.1 µM), for inactives: at the highest dose activity change, negative = cytotoxicity, usual class: cytotoxic. AID 588856. HepG2 CAGA-GFP viability, ATP luminescence, 18 h. 410,000 compounds, 0.76% hits
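CellTiter-Glo luminescence gave cytotoxicity after 18 hours at 37 degrees C. The cells were HepG2 CAGA-GFP in 1% FBS DMEM, stimulated with 500 pg/mL TGF-beta after compound addition. %Activity was normalised to no-cell wells (complete cell-killing) and DMSO (no toxicity), and curves were fitted and classified.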
TDP1 cell noCPT: qHTS for Inhibitors of human tyrosyl-DNA phosphodiesterase 1 (TDP1): qHTS in cells in absence of CPT; DT40 Tdp1-/- hTDP1 cells, no CPT, ATP luminescence, 48 h; Potency, µM (series often up to 46.2 µM), for inactives: at the top dose activity change, negative = growth inhibition, most hits filed as inhibitors; 420,000 compounds, 15% hits; note: % is set by controls: 0 for no effect and ±100 for the full control effect; nearly all actives have a fitted effect of over 55% in size
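DT40 Tdp1-/-;hTDP1 cells, no CPT (DMSO vehicle only), 400 cells/well; compounds pin-transferred; ≥48 hr, 37 °C; CellTiter-Glo 30 min RT dark, luminescence read.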
DT40 TDP1 CPT: DT40-hTDP1 cell growth loss with CPT | 420,000 compounds, 12% hits | chicken DT40 Tdp1-/-;hTDP1 cells + 20 nM CPT, ATP luminescence, 48 h | AID 686979 | Potency, µM (titrated, usually from 46.2 µM), inactives show top-dose activity change, negative = growth inhibition, usual class: inhibitors; note: % is set by controls: 0 for no effect and ±100 for the full control effect; nearly all actives have a fitted effect of over 55% in size
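Chicken DT40 Tdp1-/- cells complemented with human TDP1, 400 cells/well, exposed to compounds plus 20 nM camptothecin for at least 48 h at 37 C; viability read as ATP content by CellTiter-Glo luminescence.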
TGFb SMAD3 inh: inhibitors of TGF-b signaling | HepG2 CAGA-GFP TGF-b/SMAD3 reporter, GFP fluorescence, 18 h; TGF-beta stimulated, 500 pg/mL final | Potency, µM (titrated, usually from 46.1 µM), without a hit: at the highest dose activity, negative = inhibition, most hits filed as inhibitors | 410,000 compounds, 1.2% hits | AID 588855; note: % is set by controls: 0 for no effect and ±100 for the full control effect; nearly all actives have a fitted effect of over 65% in size
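Cell-based qHTS in HEPG2 carrying a CAGA-GFP Smad reporter; compounds added before 500 pg/mL final TGF-beta, 18 h incubation at 37 degrees C, GFP fluorescence quantified per cell by imaging cytometry.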
* marks the source's active call; other numbers are inactive results; ? = inconclusive; · = not tested or not shown; [ ] = remark or other dose. Calls come from the whole dose curve; as a rule, active = well fitted curve in the direction sought with a large enough effect; inconclusive = small, poorly fitted or top-dose-only effect, or another doubt; inactive = no such curve, though single readings can be large; an effect the other way counts as inactive or inconclusive. Potency is the fitted concentration of half-maximal effect.

SMILES	HT1080 IDH1KD tx	HT1080NT lethal	HepG2 tox	TDP1 cell noCPT	DT40 TDP1 CPT	TGFb SMAD3 inh
CCC(=O)N1c2ccc(S(=O)(=O)NCc3ccc(F)cc3)cc2CC1C (stereo not drawn)	·	·	-1%	12µM*	15µM*	0%
Cc1ccnc(NCc2ccccc2O)c1	2%	20%	6%	-15%	-22%	-3%
CC1(C)CN(Cc2ccccc2)C(=O)[C@H]1CC(=O)Nc1ccccc1	4%	11%	-3%	?	-3%	11%
COc1cccc(-c2oc3c(c2-c2ccc(OC)nc2)C(O)CCC3)c1 (stereo not drawn)	-15%	1%	·	?	-20%	·
CCCNC(=O)C1(C)CCN(Cc2ccc(Oc3ccccc3)cc2)C1 (stereo not drawn)	?	?	-28%	?	?	10%
O=C(Nc1ccc(S(=O)(=O)N2CCOCC2)cc1)C1CCN(S(=O)(=O)c2ccccc2)CC1	-15%	-13%	-11%	16µM*	?	-14%
Cc1oc(-c2ccccc2F)nc1CSCC(=O)NCc1ccccc1	·	·	3%	?	?	-21%
COc1cc(/C=C/c2ccc3cccc(OC)c3n2)c(O)c([N+](=O)[O-])c1	-6%	-20%	-30%	-15%	-24%	?
COc1ccc(-c2oc3c(c2C(=O)OCCCO)C(OCCO)CCC3)cc1 (stereo not drawn)	13%	0%	·	5%	-1%	·
O=[N+]([O-])c1ccccc1/C=N/Nc1nccnc1Cl	?	-30%	-44%	-7%	0%	0%
CCCCN(CC)C(=O)Cn1cnc2ccc(S(=O)(=O)N3CCC(C)CC3)cc2c1=O	-2%	-1%	7%	-18%	-16%	0%
CC1CCN(S(=O)(=O)c2ccc3c(c2)c(=O)c(C(=O)NCc2cccs2)cn3C)CC1	1%	-14%	16%	?	?	-6%
CC(C)(C)NC(=S)N/N=C/c1c(Cl)cccc1Cl	0%	-3%	-25%	?	-23%	-21%
COc1ccccc1CNC(=O)c1cc(S(=O)(=O)N2CCCCC2)c[nH]1	0%	1%	-20%	-7%	0%	0%
COc1ccccc1NC(=O)c1oc2ccccc2c1NC(=O)c1cccc(OC)c1OC	·	·	-2%	5.8µM*	5.8µM*	21%
Cc1ccc2nc(-c3cccnc3)c(NC3CCCCC3)n2c1	2%	-5%	5%	?	?	-4%
CCOc1ccc(NC(=O)c2oc3ccccc3c2NC(=O)c2ccc(OC)cc2OC)cc1	·	·	2%	18µM*	23µM*	28%
Cn1nc(CC(=O)NC2CCCCCC2)c2ccccc2c1=O	-6%	-3%	-8%	18µM*	18µM*	?
CC(C)CCn1c(O)c(N=NC(=O)c2ccco2)c2ccccc21	7%	16%	-3%	?	-19%	-6%
COc1ccc(CN2CSC(=S)N(Cc3ccccc3)C2)cc1	-3%	-8%	11µM*	?	?	13µM*
COc1cccc(C(=O)NCC(=O)N2CCN(c3ccc(C(F)(F)F)cn3)CC2)c1	-17%	-20%	-9%	4.1µM*	7.3µM*	-8%
Cc1cccc(C(=O)Nc2nnc(-c3ccco3)o2)c1	-25%	-17%	3%	10µM*	23µM*	-16%
Cc1ccc(NC(=O)CSc2nnc(CNC(=O)c3ccco3)n2C)cc1	-12%	-16%	5%	-29%	-15%	-18%

Compound activity from PubChem BioAssay.
